Compound activity deposited in PubChem by Buhrlage Lab, Dana-Farber Cancer Institute and Novartis Institutes for BioMedical Research (Cambridge, Mass).
USP8 inh: inhibitors of human USP8 deubiquitinase | purified USP8, Ub-rhodamine cleavage fluorescence, 30 min | inhibition, % at 20 µM | 47,000 compounds, 4.2% hits
USP10 block: inhibitors of human USP10 deubiquitinase. Ubiquitin carboxyl-terminal hydrolase 10 (Homo sapiens), Q14694. purified USP10, Ub-rhodamine fluorescence, 60 min. inhibition, % at 20 µM. 47,000 compounds, 1.1% hits. AID 1645856, 2021
USP7 inh: inhibitors of human USP7 deubiquitinase | purified USP7, Ub-rhodamine cleavage fluorescence | inhibition, % at 20 µM | 47,000 compounds, 0.3% hits
Target sequence (Q93009 whole entry, looked up): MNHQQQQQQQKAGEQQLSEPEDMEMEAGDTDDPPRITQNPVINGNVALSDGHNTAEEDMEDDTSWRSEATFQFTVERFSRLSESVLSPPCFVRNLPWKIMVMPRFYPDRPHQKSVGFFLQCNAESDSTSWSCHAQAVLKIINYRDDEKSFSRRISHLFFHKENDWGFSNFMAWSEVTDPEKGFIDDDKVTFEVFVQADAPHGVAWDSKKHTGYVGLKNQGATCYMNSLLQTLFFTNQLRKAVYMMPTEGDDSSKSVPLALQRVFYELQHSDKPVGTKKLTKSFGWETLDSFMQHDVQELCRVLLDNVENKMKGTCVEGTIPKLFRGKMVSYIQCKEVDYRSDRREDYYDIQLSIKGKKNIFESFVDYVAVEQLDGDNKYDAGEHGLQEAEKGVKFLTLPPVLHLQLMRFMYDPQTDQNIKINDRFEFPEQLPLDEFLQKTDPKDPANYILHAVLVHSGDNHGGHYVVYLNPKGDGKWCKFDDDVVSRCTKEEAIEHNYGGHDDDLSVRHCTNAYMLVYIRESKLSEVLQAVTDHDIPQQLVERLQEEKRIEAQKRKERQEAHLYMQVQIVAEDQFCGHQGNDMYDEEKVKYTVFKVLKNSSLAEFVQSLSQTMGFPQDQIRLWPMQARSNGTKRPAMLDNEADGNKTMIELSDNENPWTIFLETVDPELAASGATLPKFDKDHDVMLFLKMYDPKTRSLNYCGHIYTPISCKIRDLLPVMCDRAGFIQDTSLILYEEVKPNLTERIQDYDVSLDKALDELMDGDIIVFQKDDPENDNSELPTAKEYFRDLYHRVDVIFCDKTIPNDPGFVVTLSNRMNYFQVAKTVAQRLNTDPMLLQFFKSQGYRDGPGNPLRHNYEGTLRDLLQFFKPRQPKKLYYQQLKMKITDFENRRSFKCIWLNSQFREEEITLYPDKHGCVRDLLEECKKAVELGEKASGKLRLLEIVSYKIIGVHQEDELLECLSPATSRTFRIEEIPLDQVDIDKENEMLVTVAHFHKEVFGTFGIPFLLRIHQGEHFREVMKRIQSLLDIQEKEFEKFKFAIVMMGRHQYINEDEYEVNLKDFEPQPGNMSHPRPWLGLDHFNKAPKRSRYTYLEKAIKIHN
UCHL1 block: inhibitors of human UCHL1 deubiquitinase; Ubiquitin carboxyl-terminal hydrolase isozyme L1 (Homo sapiens), P09936; purified UCHL1, Ub-rhodamine cleavage fluorescence; inhibition, % at 20 µM; 47,000 compounds, 0.2% hits; AID 1645859, 2021
Numbers without * were called inactive. Hits are enriched below; roughly 5% of the tested compounds scored in any of these assays. Cut-off read from the data, not from the text of the source: active = inhibition above about 30%; inactive = the rest.

SMILES	USP8 inh	USP10 block	USP7 inh	UCHL1 block
CN(C)C1(CNC(=O)Cc2ccccc2)CCCCC1	2	1	1	-1
COc1ccc(CC(C#N)(C(=O)NC2CCCCC2)c2nc3ccccc3[nH]2)cc1 (stereo unspecified)	70*	-5	-12	-2
COc1cccc(N2C(=O)N(CC(=O)NCc3ccc(Cl)cc3)c3ccccc3S2(=O)=O)c1	11	19	5	-1
COc1ccc(-c2c(NC(=O)C3COc4ccccc4O3)n[nH]c2C)cc1OC (stereo unspecified)	18	6	-144	29
Cc1nnc2ccc(N3CCN(C(=O)Nc4ccccc4Cl)CC3)nn12	0	2	3	1
COc1cc(C2NC(=O)NC(C)=C2C(=O)OC2CCCC2)cc(OC)c1OC (stereo unspecified)	7	2	0	-1
O=C(NC1CCCc2ccccc21)c1cc(CN2CCOCC2)on1 (stereo unspecified)	-6	-4	-1	-2
Cn1c(=O)c(C(=O)CN2CCN(c3ccc(O)cc3)CC2)c(N)n(Cc2ccccc2)c1=O	67*	-1	5	4
Cc1ccc(C(=O)N2C[C@@H]3OCCN(CC4CC4)[C@@H]3C2)cc1	-44	0	-1	-2
O=C(CN1C(=O)c2cccc3cccc1c23)NCCSCc1ccc(Cl)c(Cl)c1	53*	40*	1	-4
Cc1nc(-c2ccccc2F)sc1C(=O)NCc1ccc(S(N)(=O)=O)cc1	-126	1	-7	-4
Cc1ccc2sc(NCc3ccncc3)nc2c1C	-6	-2	-1	-3
COc1ccc(/C(C#N)=C\c2ccc3c(c2)OCO3)cc1	30*	7	11	7
COc1cccc(NC(=O)Cn2c(COc3ccccc3)nc3ccccc32)c1	15	6	6	1
O=C(NCc1ccc(F)cc1F)c1nc(-c2cnccn2)no1	-15	-1	-1	-2
CCc1ccc(NS(=O)(=O)c2cc(-c3[nH]ncc3C(=O)N3CCCCC3)oc2C)cc1	10	0	-1	1
CCOC(=O)C(C)Sc1ncnc2c1sc1nc(N3CCCC3)c3c(c12)CC(C)(C)OC3 (stereo unspecified)	46*	-4	-1	0
Cc1cc(C)c(NC(=O)Cc2sc(Nc3ccc(C)c(C)c3)nc2O)c(C)c1	67*	35*	12	-1
Cc1nn(-c2nc3ccccc3n2C)c2c1C(c1ccc(C#N)cc1)CC(=O)N2 (stereo unspecified)	4	2	2	1
Cc1cc(O)c2c(c1)C(=O)c1cc(O)cc(O)c1C2=O	-14	0	-24	-5
COc1cc(OC)cc(-c2nnc3sc(-c4ccco4)nn23)c1	19	0	3	1
COC(=O)c1ccc(N2CCN(C(C)=O)CC2)c(NC(=O)c2ccc(OCc3ccccc3)cc2)c1	20	4	8	10
N#Cc1c(-c2cccnc2)c2c([nH]c1=O)-c1ccccc1CC2	-23	-7	-6	-8
Cc1ccccc1NC(=O)Cc1nc(-c2cccc3ccccc23)cs1	73*	0	-3	-2
Cn1c2ccccc2c(=O)c2c(=O)n(Cc3ccco3)c(-c3ccccc3F)nc21	90*	61*	5	11
SMILES	USP8 inh	USP10 block	USP7 inh	UCHL1 block
Cc1cccc(CN2C[C@H]3C[C@H](C(=O)Nc4cccnc4)[C@@H](C2)O3)c1	-19	0	0	0
CCc1ccccc1NC(=O)CCn1c(=O)c2cccn2c2ccccc21	37*	5	-2	1
Cc1cc(C(=O)C(=O)Nc2nnc(-c3cccnc3)s2)c(C)n1-c1ccccc1F	37*	-6	-9	12
CC1Oc2ccc(NC(=O)c3cc(S(=O)(=O)N4CCCCC4)ccc3N3CCCC3)cc2NC1=O (stereo unspecified)	-53	-1	-1	-2
CCCn1c2ccccc2n2cc(-c3ccc(-c4ccccc4)cc3)nc12	81*	-5	-9	0
Cc1onc(C(=O)NCc2ccccc2F)c1CN1CCOCC1	-1	-1	-3	0
O=C(COC(=O)CCc1ccc(S(=O)(=O)N2CCOCC2)cc1)Nc1ccc2c(c1)OCO2	-12	-4	-1	-2
COc1ccc(OC)c(C2=NS(=O)(=O)N(C)C(C(=O)NC(C)c3ccccc3)=C2)c1 (stereo unspecified)	-54	-5	-2	3
O=C(Nc1ccc(N2CCOCC2)cc1)c1ccccc1C(=O)c1ccc(F)cc1	-13	-2	-6	-3
COc1ccc(/C=C/C(=O)Nc2nc3n(n2)C(c2ccccc2)CC(=O)N3)cc1OC (stereo unspecified)	79*	3	11	6
CCc1c(C(=O)Nc2cccc(C(F)(F)F)c2)nnn1-c1ccccc1	21	8	1	7
O=C1NC2(CCN(C(=O)Cc3ccccc3)CC2)Nc2c(Cl)cccc21	-32	-5	-10	-4
CS(=O)(=O)N1CCN(c2ccc(NC(=O)COc3ccccc3)cc2)CC1	-14	6	4	-3
COc1cc(Cl)c(NC(=O)C2Cc3ccccc3N2C(=O)c2ccccc2)c(OC)c1 (stereo unspecified)	-8	36*	1	1
COc1ccc(-c2cnn(-c3ccc(NC(=O)Nc4cccc(C(F)(F)F)c4)cc3)c2)cc1	31*	24	20	2
CCOc1ccccc1NC(=O)Cn1c(=O)n(CCC(=O)NCc2ccc3c(c2)OCO3)c(=O)c2sccc21	54*	69*	29	7
O=C(Nc1cc(=O)[nH]c2nc(COc3ccccc3)nn12)c1ccc(Cl)cc1	35*	19	6	1
COc1ccc(OC)c(NC(=O)Cn2cnc3c(c(C)c(C)n3-c3ccccc3)c2=O)c1	32*	0	3	8
CCOC(=O)N1CCN(C(=O)c2cn(CC)c3ccc(S(=O)(=O)N4CCc5ccccc5C4)cc3c2=O)CC1	46*	0	0	1
Cc1noc(C)c1CNc1ccc(Cl)cc1	39*	6	-11	2
CCn1c(SCC(=O)Nc2ccc(C)c(Cl)c2)nnc1-c1ccc2c(c1)OCCO2	31*	18	4	5
CCCc1c(C(=O)NC2CCCCC2)cnn1-c1ccc(Cl)cc1	-1	2	-32	4
O=C(Nc1ccc(Cl)cc1)C1CCN(c2nc3nc[nH]c(=O)c3s2)CC1	-4	2	-3	-4
COc1ccccc1NS(=O)(=O)c1ccc2oc(Nc3ccc4c(c3)CCC4)nc2c1	51*	27	10	6
Cc1ccc(NC(=O)c2cnc(N3CCOCC3)nc2)cc1F	13	1	-43	0
Cc1c(NC(=O)/C=C/c2cccc(Cl)c2Cl)cccc1-n1cnnn1	80*	20	17	3
CC1CCN(CCNC(=O)c2cc3cn(C4CC4)cc3s2)CC1	54*	-7	-17	-15
